Measurements published in ChEMBL document CHEMBL2218924, “A broad activity screen in support of a chemogenomic map for kinase signalling research and drug discovery” (Biochem J, 2013).

Tests used:
[1] = target: Calcium/calmodulin-dependent protein kinase type 1 (Homo sapiens) (UniProt Q14012); conditions: at 1 µM
[2] = target: Calcium/calmodulin-dependent protein kinase type 1 (Homo sapiens) (UniProt Q14012); conditions: at 10 µM
[3] = target: Calcium/calmodulin-dependent protein kinase type II subunit beta (Homo sapiens) (UniProt Q13554); conditions: at 1 µM
Calcium/calmodulin-dependent protein kinase type II subunit beta (Homo sapiens), sequence (Q13554 whole entry): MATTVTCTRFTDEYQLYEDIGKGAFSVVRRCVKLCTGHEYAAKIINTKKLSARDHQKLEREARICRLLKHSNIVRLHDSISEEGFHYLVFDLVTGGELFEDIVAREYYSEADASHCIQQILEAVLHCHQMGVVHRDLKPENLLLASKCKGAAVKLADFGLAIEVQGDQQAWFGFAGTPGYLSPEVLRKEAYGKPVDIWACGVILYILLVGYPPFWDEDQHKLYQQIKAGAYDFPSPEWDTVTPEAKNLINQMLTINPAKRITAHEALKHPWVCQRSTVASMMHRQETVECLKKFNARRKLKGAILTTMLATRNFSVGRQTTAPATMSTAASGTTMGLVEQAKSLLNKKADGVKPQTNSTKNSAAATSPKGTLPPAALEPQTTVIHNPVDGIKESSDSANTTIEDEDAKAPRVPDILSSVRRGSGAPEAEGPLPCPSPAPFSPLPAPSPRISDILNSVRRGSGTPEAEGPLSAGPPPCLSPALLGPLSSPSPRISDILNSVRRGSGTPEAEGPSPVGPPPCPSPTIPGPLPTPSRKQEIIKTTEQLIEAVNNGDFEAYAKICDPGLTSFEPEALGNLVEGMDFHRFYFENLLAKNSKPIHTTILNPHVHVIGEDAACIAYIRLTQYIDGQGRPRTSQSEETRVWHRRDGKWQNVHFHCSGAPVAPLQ

[4] = target: Calcium/calmodulin-dependent protein kinase type II subunit beta (Homo sapiens) (UniProt Q13554); conditions: at 10 µM
[5] = target: Calcium/calmodulin-dependent protein kinase type II subunit gamma (Homo sapiens) (UniProt Q13555); conditions: at 1 µM
Calcium/calmodulin-dependent protein kinase type II subunit gamma (Homo sapiens), sequence (Q13555 whole entry): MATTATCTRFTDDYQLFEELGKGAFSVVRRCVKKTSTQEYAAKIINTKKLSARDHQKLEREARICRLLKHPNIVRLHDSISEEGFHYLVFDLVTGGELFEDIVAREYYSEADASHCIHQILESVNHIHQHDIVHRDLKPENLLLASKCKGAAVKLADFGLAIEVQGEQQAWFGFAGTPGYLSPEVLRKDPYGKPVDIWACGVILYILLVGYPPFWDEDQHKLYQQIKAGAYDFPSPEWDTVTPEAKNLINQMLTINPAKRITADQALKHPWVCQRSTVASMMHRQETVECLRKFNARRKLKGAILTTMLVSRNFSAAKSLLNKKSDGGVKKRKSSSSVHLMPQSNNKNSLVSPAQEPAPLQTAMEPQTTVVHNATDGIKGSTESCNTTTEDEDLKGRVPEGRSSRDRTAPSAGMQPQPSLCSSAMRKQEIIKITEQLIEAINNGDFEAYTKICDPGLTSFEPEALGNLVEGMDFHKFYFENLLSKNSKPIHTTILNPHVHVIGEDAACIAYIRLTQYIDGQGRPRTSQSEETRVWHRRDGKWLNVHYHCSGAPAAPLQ

[6] = target: Calcium/calmodulin-dependent protein kinase type II subunit gamma (Homo sapiens) (UniProt Q13555); conditions: at 10 µM
[7] = target: Calcium/calmodulin-dependent protein kinase type II subunit delta (Homo sapiens) (UniProt Q13557); conditions: at 1 µM
Calcium/calmodulin-dependent protein kinase type II subunit delta (Homo sapiens), sequence (Q13557 whole entry): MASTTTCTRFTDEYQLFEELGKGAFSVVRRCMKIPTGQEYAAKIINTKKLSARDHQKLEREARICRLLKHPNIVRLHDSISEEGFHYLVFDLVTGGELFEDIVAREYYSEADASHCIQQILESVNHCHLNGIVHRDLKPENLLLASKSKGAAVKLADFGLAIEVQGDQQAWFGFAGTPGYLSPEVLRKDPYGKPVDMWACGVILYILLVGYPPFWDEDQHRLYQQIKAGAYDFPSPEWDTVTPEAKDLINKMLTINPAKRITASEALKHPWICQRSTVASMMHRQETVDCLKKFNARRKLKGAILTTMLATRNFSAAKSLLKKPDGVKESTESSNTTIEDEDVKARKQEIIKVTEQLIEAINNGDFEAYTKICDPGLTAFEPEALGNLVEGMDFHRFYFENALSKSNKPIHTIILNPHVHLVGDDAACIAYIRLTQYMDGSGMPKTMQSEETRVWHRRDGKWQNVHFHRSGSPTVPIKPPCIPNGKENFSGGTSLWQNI

[8] = target: Calcium/calmodulin-dependent protein kinase type II subunit delta (Homo sapiens) (UniProt Q13557); conditions: at 10 µM
[9] = target: T1, Calcium/calmodulin-dependent protein kinase type IV (Homo sapiens) (UniProt Q16566); conditions: at 1 µM
T1 sequence (whole entry): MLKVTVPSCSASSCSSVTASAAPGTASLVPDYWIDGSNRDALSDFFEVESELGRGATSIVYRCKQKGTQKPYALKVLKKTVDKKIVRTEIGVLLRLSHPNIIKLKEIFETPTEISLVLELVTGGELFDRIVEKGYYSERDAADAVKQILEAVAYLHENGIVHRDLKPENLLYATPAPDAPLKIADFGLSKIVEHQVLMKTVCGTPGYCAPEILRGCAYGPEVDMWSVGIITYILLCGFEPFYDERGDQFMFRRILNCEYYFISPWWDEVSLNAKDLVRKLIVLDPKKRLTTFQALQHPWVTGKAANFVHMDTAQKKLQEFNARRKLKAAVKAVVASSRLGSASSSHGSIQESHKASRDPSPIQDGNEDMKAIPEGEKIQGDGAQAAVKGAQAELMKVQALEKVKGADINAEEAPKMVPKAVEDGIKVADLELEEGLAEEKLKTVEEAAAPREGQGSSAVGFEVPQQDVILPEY

[10] = target: T1, Calcium/calmodulin-dependent protein kinase type IV (Homo sapiens); conditions: at 10 µM

Calcium/calmodulin-dependent protein kinase type 1 (Homo sapiens), sequence (Q14012 whole entry, looked up): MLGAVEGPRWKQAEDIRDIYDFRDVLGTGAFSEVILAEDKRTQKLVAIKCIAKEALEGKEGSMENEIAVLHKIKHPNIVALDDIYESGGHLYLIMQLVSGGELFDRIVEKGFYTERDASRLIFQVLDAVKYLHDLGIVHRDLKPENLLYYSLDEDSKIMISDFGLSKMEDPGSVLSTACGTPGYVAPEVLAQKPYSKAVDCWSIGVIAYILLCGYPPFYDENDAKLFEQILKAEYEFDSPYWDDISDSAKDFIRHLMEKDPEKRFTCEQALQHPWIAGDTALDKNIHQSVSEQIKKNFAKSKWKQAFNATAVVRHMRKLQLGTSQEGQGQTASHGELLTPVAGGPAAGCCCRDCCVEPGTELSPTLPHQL

Row | Structure (SMILES) | residual activity [1] [%] | residual activity [2] [%] | residual activity [3] [%] | residual activity [4] [%] | residual activity [5] [%] | residual activity [6] [%] | residual activity [7] [%] | residual activity [8] [%] | residual activity [9] [%] | residual activity [10] [%]
1 | CNc1cc2c(Nc3cccc(Br)c3)ncnc2cn1 | 95 | 65 | 87 | 51 | 93 | 32 | 85 | 42 | 110 | 56
2 | Cc1ccc(S(=O)(=O)/C=C/C#N)cc1 | 95 | 77 | 101 | 88 | 103 | 94 | 104 | 107 | 108 | 86
3 | COc1ccc(S(=O)(=O)N(CCO)c2ccccc2CN(C)C/C=C/c2ccc(Cl)cc2)cc1 | 92 | 38 | 96 | 20 | 107 | 67 | 101 | 47 | 106 | 92
4 | CC(=O)c1ccc(N2CCOCC2)cc1O | 108 | 83 | 89 | 92 | 103 | 96 | 102 | 86 | 97 | 98
5 | CO[C@H]1[C@@H](OC)C[C@H](C)[C@@H](OC)C2=CC(=O)C=C(NC(=O)/C(C)=C/C=C/[C@H](OC)[C@@H](OC(N)=O)/C(C)=C/[C@@H]1C)C2=O | 115 | 88 | 97 | 93 | 107 | 100 | 102 | 110 | 89 | 81
6 | CCC(=O)Nc1ccc2ncnc(Nc3cccc(Br)c3)c2c1 | 96 | 98 | 90 | 80 | 100 | 74 | 109 | 79 | 123 | 73
7 | O=C(O)c1ccc2c3c1cccc3c(=O)n1c3ccccc3nc21 | 108 | 117 | 88 | 51 | 88 | 31 | 80 | 31 | 94 | 21
8 | N#C/C(=C(\N)Sc1ccc(N)cc1)c1ccccc1C(F)(F)F | 83 | 95 | 79 | 86 | 90 | 86 | 62 | 47 | 107 | 83
9 | COc1cc2ncnc(N3CCN(C(=O)Nc4ccc(Oc5ccccc5)cc4)CC3)c2cc1OC | 104 | 97 | 80 | 89 | 111 | 100 | 104 | 93 | 122 | 97
10 | COc1cccc(-c2cc(=O)c3ccccc3o2)c1N | 97 | 82 | 92 | 87 | 98 | 98 | 101 | 99 | 108 | 108
11 | Cc1nc(-c2ccccc2)c(-c2ccncc2)o1 | 104 | 89 | 97 | 86 | 97 | 83 | 104 | 81 | 108 | 112
12 | CO[C@@H]1[C@H](N(C)C(=O)c2ccccc2)C[C@H]2O[C@]1(C)n1c3ccccc3c3c4c(c5c6ccccc6n2c5c31)C(=O)NC4 | 84 | 29 | 18 | 4 | 10 | -1 | 5 | 1 | 98 | 50
13 | Nc1cccc(-c2cc3c(Oc4cccc(O)c4)ncnc3[nH]2)c1 | 88 | 66 | 75 | 23 | 40 | 10 | 42 | 10 |  | 
14 | Nc1ccc2ncnc(NCCc3ccc(Oc4ccccc4)cc3)c2c1 | 107 | 87 | 72 | 43 | 24 | 11 | 31 | 14 | 108 | 106
15 | CCOc1cc2ncnc(Nc3cccc(Br)c3)c2cc1OCC | 107 | 84 | 91 | 64 | 82 | 40 | 85 | 38 | 97 | 93
16 | O=C1NC(=O)/C(=C\c2ccc3nccnc3c2)S1 | 109 | 80 | 65 | 18 | 91 | 34 | 76 | 28 | 109 | 84
17 | Nc1nc(Nc2ccc(S(N)(=O)=O)cc2)nn1C(=S)Nc1c(F)cccc1F | 66 | 17 | 5 | -1 | 2 | 0 | 0 | 0 |  | 

Row | Structure (SMILES) | residual activity [1] [%] | residual activity [2] [%] | residual activity [3] [%] | residual activity [4] [%] | residual activity [5] [%] | residual activity [6] [%] | residual activity [7] [%] | residual activity [8] [%] | residual activity [9] [%] | residual activity [10] [%]
18 | O=c1cc(-c2cccc3c2Sc2ccccc2S3)oc(N2CCOCC2)c1 | 113 | 87 | 96 | 82 | 101 | 85 | 96 | 84 | 114 | 98
19 | N#Cc1cnc2cnc(NCc3cccnc3)cc2c1Nc1ccc(F)c(Cl)c1 | 42 | 26 | -2 | 1 | 0 | -1 | -1 | 0 | 98 | 102
20 | Oc1n[nH]c2nnc(-c3c(-c4ccccc4)nn4ccccc34)cc12 | 92 | 79 | 91 | 80 | 90 | 78 | 87 | 82 | 105 | 96
21 | CN(C)CCCn1cc(C2=C(c3c[nH]c4ccccc34)C(=O)NC2=O)c2ccccc21 | 89 | 49 | 63 | 18 | 28 | 6 | 16 | 5 | 88 | 45
22 | Oc1ccc(-c2nc(-c3ccc(F)cc3)c(-c3ccncc3)[nH]2)cc1 | 111 | 100 | 92 | 52 | 110 | 89 | 98 | 76 | 115 | 99
23 | CC(C)n1cnc2/c(=N/c3cccc(Cl)c3)nc(NCCO)[nH]c21 | 87 | 71 | 75 | 41 | 13 | 6 | 19 | 11 | 103 | 66
24 | Cn1cc(/C=C2\C(=O)Nc3ccc(S(N)(=O)=O)cc32)c2ccccc21 | 54 | 12 | 65 | 58 | 23 | -1 | 23 | 7 | 120 | 62
25 | O=C1NC(=O)/C(=C/c2ccc3c(c2)OC(F)(F)O3)S1 | 86 | 83 | 94 | 71 | 102 | 86 | 106 | 82 | 99 | 72
26 | Cn1nc2c3c(cccc31)C(=O)c1ccccc1-2 | 75 | 74 | 77 | 67 | 87 | 37 | 85 | 36 | 96 | 62
27 | CC(C)n1cnc2c(NCc3ccccc3)nc(NCCCO)nc21 | 80 | 68 | 84 | 66 | 94 | 59 | 86 | 58 | 112 | 90
28 | O=C(Nc1cccc(Nc2cc(Nc3cccc(C(F)(F)F)c3)ncn2)c1)C1CC1 | 114 | 57 | 91 | 86 | 98 | 74 | 97 | 67 | 116 | 94
29 | Cn1cnc2cc3c(Nc4cccc(Br)c4)ncnc3cc21 | 103 | 54 | 93 | 89 | 85 | 43 | 97 | 52 | 105 | 86
30 | COc1cc2ncnc(Nc3ccc(Oc4ccccc4)cc3)c2cc1OC | 102 | 76 | 88 | 84 | 102 | 102 | 105 | 111 | 103 | 104
31 | O=C1Nc2cc(Br)ccc2/C1=C1/Nc2ccccc2/C1=N\O | 59 | 12 | 15 | 8 | 3 | 2 | 1 | 2 | 59 | 73
32 | Nc1n[nH]c2nnc(-c3c(-c4ccccc4)nn4ccccc34)cc12 | 101 | 79 | 93 | 80 | 103 | 92 | 94 | 93 | 95 | 64
33 | NC(=O)c1ccc2[nH]c(-c3ccc(Oc4ccc(Cl)cc4)cc3)nc2c1 | 94 | 92 | 87 | 43 | 92 | 58 | 91 | 61 | 108 | 108
